# HT1080 IDH1KD tx: toxicity to HT-1080 IDH1 knockdown cells (counter line) | 360,000 tested, 2% active | AID 686971 | HT-1080 IDH1 knockdown viability, ATP luminescence, 48 h | Potency, µM (doses to about 46.1 µM), without a hit: top-dose activity, negative = toxicity, usual class: cytotoxic;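 further: potency means the concentration at half of the fitted maximal effect; 0% = DMSO wells and -100% = cell-free medium wells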
#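 After a 2 h attachment period, IDH1KD HT-1080 cells took pin-transferred compound for 48 h at 37 °C; ATP-based luminescence after 10 min room-temperature reagent incubation reported viability.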
# HT1080NT lethal: kills 2HG-producing HT-1080-NT fibrosarcoma cells; HT-1080-NT fibrosarcoma viability, CellTiter-Glo ATP luminescence, 48 h; Potency, µM (titrated, usually from 46.1 µM), for the others: at the top dose activity, negative = less viability, hits mostly cytotoxic; 360,000 tested, 1.6% active;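 further: NT is the 2HG producing partner of a matched IDH1 knockdown line; potency means the concentration at half of the fitted maximal effect; 0% = DMSO-treated cells and -100% = media-only wells without cells; nearly all actives have a fitted effect of over 55% in size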
#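 Viability of the 2HG-overproducing fibrosarcoma line after 48 hours of compound exposure at 37 degrees C was determined by luminescence with CellTiter-Glo, and concentration-effect curves were then fitted and categorized.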
# IL-1B inflam inh: inflammasome signaling inhibition, IL-1 beta readout; THP-1 LPS/ATP IL-1B secretion, AlphaLISA, 16 h; active compounds read low; activity change, % at 57.5 µM; 360,000 tested, 4.7% active; AID 743279; in the data active means activity change below about -50%; inconclusive means mostly about -30% to -49%
#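 Secreted IL-1B measured by AlphaLISA bead assay after 16 h compound exposure of THP-1 cells; compounds (final up to 57.5 uM) added 1 h before LPS (250 ng/mL) and ATP (1.25 mM) stimulation; lower signal means less secretion.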
# KB-3-1 cytotox: KB-3-1 parental cell cytotoxicity; KB-3-1 viability, CellTiter-Glo ATP luminescence, 72 h; Potency, µM (top dose mostly 46.1 µM), usual class: cytotoxic; 400,000 tested, 1.4% active; further: potency means the concentration at half of the fitted maximal effect; nearly all actives have a fitted effect of over 60% in size
#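 Here the drug-naive KB-3-1 line serves as comparator for MDR sub-line selectivity; cells received compound titrations, 72 h at 37 °C, then CellTiter-Glo readout.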
# KB-V1 cytotox: KB-V1 MDR subline cytotoxicity; KB-V1 MDR cells viability, CellTiter-Glo, 72 h; Potency, µM (highest dose often 46.1 µM), hits mostly cytotoxic; 400,000 tested, 3.4% active; AID 1347076; further: potency means the concentration at half of the fitted maximal effect; nearly all actives have a fitted effect of over 60% in size
#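 Cells of the MDR subline KB-V1 are plated, dosed with compound at multiple concentrations, and incubated 72 h at 37 degrees C; CellTiter-Glo is then added and luminescence read after 10 min.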
# Active calls of the source: *; i = inactive; ? = inconclusive; . = no result given. Sampled rows, rich in hits. Any-hit rate of the full collection: about 8.8%. Unless noted, the call rests on the fitted dose curve; in most records, active means well fitted curve in the direction sought with a large enough effect; inconclusive means small, poorly fitted or top-dose-only effect, or another doubt; inactive means no such curve, though single readings can be large; an effect the other way counts as inactive or inconclusive. Unless noted, on the % scale 0 is the no-effect control and ±100 the full control effect.
SMILES,HT1080 IDH1KD tx,HT1080NT lethal,IL-1B inflam inh,KB-3-1 cytotox,KB-V1 cytotox
COc1ccc(-c2csc(NC(=O)C3CC(=O)N(c4ccc5c(c4)OCCO5)C3)n2)cc1 (configuration not stated),?,-25%,0,i,21µM*
Cc1c(Nc2nc(-c3cccc([N+](=O)[O-])c3)cs2)c(=O)n(-c2ccccc2)n1C,-3%,3%,-13,i,i
Cc1ccc2c(C(=O)N3CCN(c4ccccc4)CC3)cc(-c3cccnc3)nc2c1C,23µM*,?,-64*,i,i
c1ccc(-c2nnc(CN3CCN(c4ccccc4)CC3)o2)cc1,0%,-1%,19,i,?
CCOC(=O)CSc1nc(C)cc(C)c1C#N,-2%,-2%,14,i,i
Cc1c(O)ccc(NS(=O)(=O)c2ccccc2)c1C,0%,7%,-8,i,i
CCOC(=O)c1[nH]c2c(c1Cc1ccccc1C)C(=O)CC(c1cc(OC)ccc1OC)C2 (configuration not stated),.,.,.,i,i
COc1ccccc1N(CC(O)COc1c(C)cc(C)cc1C)S(=O)(=O)c1ccccc1 (configuration not stated),-5%,4%,-56*,?,8.2µM*
CCOC(=O)Cc1[nH]nc2c1C(c1cccc(OC)c1OC)C(C#N)=C(N)O2 (configuration not stated),4%,1%,-9,i,i
COc1cc(/C=N/Nc2nc(C)cc(C)n2)ccc1O,3%,5%,24,i,i
COC(=O)C(N)CCCCN (configuration not stated),0%,0%,14,i,i
O=C(CN1CCC(n2nnc3ccccc32)CC1)NCc1cccs1,3%,0%,-1,i,23µM*
O=C(NC(=S)NCc1ccc(F)cc1)c1ccccc1,-1%,1%,0,i,21µM*
Cc1ccc2oc(/N=C(\N)NC(=O)C3CC3)nc2c1,?,-14%,-20,?,5.2µM*
CCc1ccc(C(=O)c2cn(CC(=O)Nc3cccc(OC)c3)c3cc4c(cc3c2=O)OCO4)cc1,.,.,.,i,i
CC(C)(C)OC(=O)N1CCC(c2c(C(=O)N3CCN(C(=O)c4ccco4)CC3)cnn2-c2cccc(F)c2)CC1,.,.,.,i,i
Cn1cc(-c2ccc(Cl)cc2)cc(C#N)c1=O,15%,7%,-13,i,i
CCCCn1c(CN2CCN(c3cccc(Cl)c3)CC2)nc2c1c(=O)[nH]c(=O)n2C,3.5µM*,5µM*,39,?,i
Cc1ccccc1NC(=O)COC(=O)c1ccc(S(=O)(=O)N2CCCC2)cc1,14%,9%,15,i,i
COc1cc(C(=O)NCCOc2ccccc2)cc(OC)c1OC,2%,16%,-15,i,?
Cc1ccc(NC(=S)N/N=C/c2ccc(OCCC(C)C)cc2)c(C)c1,-2%,1%,14,i,16µM*
O=C(Nc1nc(-c2cccc([N+](=O)[O-])c2)cs1)C(c1ccccc1)c1ccccc1,-13%,-6%,-72*,?,?
COc1ccc(NC(=O)C2CSC(C)(C)N2C=O)cc1 (configuration not stated),11%,4%,-1,i,i
Cc1cc(C)n(-c2ccc(C(=O)Nc3cccc(S(=O)(=O)N(C)C)c3)cc2)n1,-20%,1%,0,?,?
COc1ccc(NC(=O)N2CCCC(C(=O)NCCc3ccccc3)C2)cc1 (configuration not stated),1%,1%,6,i,23µM*
SMILES,HT1080 IDH1KD tx,HT1080NT lethal,IL-1B inflam inh,KB-3-1 cytotox,KB-V1 cytotox
COCCNC(=O)CN(CCc1ccccc1)S(=O)(=O)c1ccc(OC)cc1,7%,-2%,-9,i,18µM*
CC1(C(=O)NS(=O)(=O)c2cccc(Cl)c2)CCN1C(=O)c1ccccc1CCc1ccccc1 (configuration not stated),-25%,-17%,-1,i,i
Cn1c(=O)c2c(nc(NCCCN3CCOCC3)n2Cc2cccc(Cl)c2)n(C)c1=O,5%,7%,-6,i,i
CCOC(=O)N1CCN(CC(O)COc2ccc(OC)cc2C(C)(C)C)CC1 (configuration not stated),-2%,8%,11,i,3.7µM*
OC(c1ccccc1)(c1ccccc1)C1CCN(CCCOc2ccc(F)cc2)CC1,23µM*,21µM*,-53*,i,?
CC(=O)N1CCCC1c1nc2ccccc2n1Cc1cc(C)ccc1C (configuration not stated),.,.,.,i,i
CC(=O)Oc1oc(-c2ccccc2)nc1/C=N/c1ccccn1,0%,12%,-101*,i,i
COc1ccc(-c2nnc(OCc3ccccc3)c3ccccc23)cc1,-9%,-20%,-87*,?,?
C/C(=N\NC(=O)c1ccc(Cl)c(Cl)c1)c1ccccn1,1.8µM*,?,-103*,?,i
COc1ccc(NC(=O)C2CC3C=CC2C3)c([N+](=O)[O-])c1 (configuration not stated),0%,2%,-3,i,21µM*
CCOn1c(-n2nc(C)cc2C)nc2ccccc2c1=O,-4%,2%,4,i,i
Cc1c(Cl)c([N+](=O)[O-])nn1CCCC(=O)Nc1c(Cl)cccc1Cl,9%,8%,10,i,7.3µM*
COc1cc(NC(=O)c2noc3c2CC(C(C)(C)C)CC3)cc(OC)c1OC (configuration not stated),.,.,.,i,16µM*
FC(F)(F)C(F)(F)c1nc2nc(Cl)c(Cl)nc2[nH]1,?,-16%,52,i,i
CC(=O)c1c(C)[nH]c2ccccc2c1=O,8%,18%,25,i,i
CCOc1ccccc1NC(=O)Nc1cccc(S(N)(=O)=O)c1,-3%,-19%,-5,i,i
O=S(=O)(Nc1cccc2cccnc12)c1ccc(S(=O)(=O)N2CCCC2)cc1,1.3µM*,2µM*,-71*,i,?
CCOc1ccc(C(=O)OCC(=O)N2CCCC2)cc1OCC,3%,0%,7,i,i
CCc1ccc2[nH]c3nc(C)cc(C)c3c(=O)c2c1,?,12%,0,i,6.5µM*
c1ccc(COc2cccc(-c3cc4nc(NCCc5ccncc5)ccn4n3)c2)cc1,23µM*,18µM*,-60*,?,i
CCc1ccc(NC2=CC(=O)CC(C)(C)C2)cc1,-2%,12%,-56*,i,i

# High-throughput results deposited in PubChem BioAssay by National Center for Advancing Translational Sciences (NCATS).
